From the supplement of paper PMC9694430

Columns and labels:
Experiment in all cases: thermal shift delta Tm vs DMSO control; higher = stronger stabilization (binding)
Settings in all cases: 12.5 µM; protein concentration 2 µM
LOC_OS01G57100-cb003 = system: LOC_OS01G57100-cb003
Procedure, shortened: (§1)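 Thermal shift values come from differential scanning fluorimetry on purified rice kinase domains made in E. coli, with melting temperatures obtained from Boltzmann fits. Samples of 19.5 μl held 2 μM kinase, 100 mM potassium phosphate pH 7.5, 150 mM NaCl, 10% glycerol, 5 × SYPRO Orange and compound in DMSO, and were heated from 25°C to 95°C at 0.05°C/s. Each shift is a triplicate mean relative to the DMSO-only protein sample.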

LOC_OS01G60330-cb001 = system: LOC_OS01G60330-cb001
Procedure, shortened: as §1

LOC_OS01G60700-cb002 = system: LOC_OS01G60700-cb002
Procedure, shortened: as §1

LOC_OS01G63280-cb003 = system: LOC_OS01G63280-cb003
Procedure, shortened: as §1

LOC_OS01G67340-cb003 = system: LOC_OS01G67340-cb003
Procedure, shortened: as §1

LOC_OS01G70970-cb002 = system: LOC_OS01G70970-cb002
Procedure, shortened: as §1

LOC_OS02G07810-cb001 = system: LOC_OS02G07810-cb001
Procedure, shortened: as §1

LOC_OS02G08530-cb003 = system: LOC_OS02G08530-cb003
Procedure, shortened: as §1

LOC_OS02G14120-cb001 = system: LOC_OS02G14120-cb001
Procedure, shortened: as §1

LOC_OS02G17970-cb001 = system: LOC_OS02G17970-cb001
Procedure, shortened: as §1

LOC_OS02G45750-cb003 = system: LOC_OS02G45750-cb003
Procedure, shortened: as §1

LOC_OS02G54510-cb004 = system: LOC_OS02G54510-cb004
Procedure, shortened: as §1

LOC_OS03G04050-cb001 = system: LOC_OS03G04050-cb001
Procedure, shortened: as §1

LOC_OS03G12390-cb001 = system: LOC_OS03G12390-cb001
Procedure, shortened: as §1

LOC_OS03G27990-cb004 = system: LOC_OS03G27990-cb004
Procedure, shortened: as §1

LOC_OS03G50450-cb001 = system: LOC_OS03G50450-cb001
Procedure, shortened: as §1

LOC_OS03G50810-cb003 = system: LOC_OS03G50810-cb003
Procedure, shortened: as §1

LOC_OS04G35114-cb001 = system: LOC_OS04G35114-cb001
Procedure, shortened: as §1

LOC_OS04G38480-cb003 = system: T1, LOC_OS04G38480-cb003
T1 sequence (whole entry): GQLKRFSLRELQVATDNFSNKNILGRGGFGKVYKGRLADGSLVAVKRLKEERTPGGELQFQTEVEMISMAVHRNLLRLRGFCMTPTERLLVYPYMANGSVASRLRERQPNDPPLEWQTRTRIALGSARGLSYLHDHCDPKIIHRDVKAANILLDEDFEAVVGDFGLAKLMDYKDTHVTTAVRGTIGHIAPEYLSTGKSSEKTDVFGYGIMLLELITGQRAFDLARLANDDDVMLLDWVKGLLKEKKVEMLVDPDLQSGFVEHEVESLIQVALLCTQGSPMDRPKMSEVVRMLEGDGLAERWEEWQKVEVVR
Procedure, shortened: as §1

LOC_OS04G41100-cb001 = system: T2, LOC_OS04G41100-cb001
T2 sequence (whole entry): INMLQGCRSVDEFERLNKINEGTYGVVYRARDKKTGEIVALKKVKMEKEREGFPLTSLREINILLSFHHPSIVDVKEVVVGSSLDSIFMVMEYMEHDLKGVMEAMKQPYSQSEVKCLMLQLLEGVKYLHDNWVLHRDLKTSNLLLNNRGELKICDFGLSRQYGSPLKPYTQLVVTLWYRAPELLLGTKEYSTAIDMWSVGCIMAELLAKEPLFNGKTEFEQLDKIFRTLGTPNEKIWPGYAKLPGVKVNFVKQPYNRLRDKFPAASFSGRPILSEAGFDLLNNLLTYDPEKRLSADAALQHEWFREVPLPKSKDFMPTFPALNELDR
Procedure, shortened: as §1
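Note: purified Escherichia coli-expressed rice kinase domain construct.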

Compound | thermal shift delta Tm (LOC_OS01G57100-cb003) | thermal shift delta Tm (LOC_OS01G60330-cb001) | thermal shift delta Tm (LOC_OS01G60700-cb002) | thermal shift delta Tm (LOC_OS01G63280-cb003) | thermal shift delta Tm (LOC_OS01G67340-cb003) | thermal shift delta Tm (LOC_OS01G70970-cb002) | thermal shift delta Tm (LOC_OS02G07810-cb001) | thermal shift delta Tm (LOC_OS02G08530-cb003) | thermal shift delta Tm (LOC_OS02G14120-cb001) | thermal shift delta Tm (LOC_OS02G17970-cb001) | thermal shift delta Tm (LOC_OS02G45750-cb003) | thermal shift delta Tm (LOC_OS02G54510-cb004) | thermal shift delta Tm (LOC_OS03G04050-cb001) | thermal shift delta Tm (LOC_OS03G12390-cb001) | thermal shift delta Tm (LOC_OS03G27990-cb004) | thermal shift delta Tm (LOC_OS03G50450-cb001) | thermal shift delta Tm (LOC_OS03G50810-cb003) | thermal shift delta Tm (LOC_OS04G35114-cb001) | thermal shift delta Tm (LOC_OS04G38480-cb003) | thermal shift delta Tm (LOC_OS04G41100-cb001)
Cc1csc(-c2nnc(Nc3ccc(Oc4ncccc4-c4ccnc(N)n4)cc3)c3ccccc23)c1 | 2.43 °C | -0.58 °C | 0.56 °C | 14 °C | 0.96 °C | 0.74 °C | 1.36 °C | 4.38 °C | 3.75 °C | 1.17 °C | 1.33 °C | 0.9 °C | 0.3 °C | 0.26 °C | 0.96 °C | 0.26 °C | 0.96 °C | 1.18 °C | 2.54 °C | 1.68 °C
O=C(NCCCNc1nc(Nc2cccc(NC(=O)N3CCCC3)c2)ncc1I)c1cccs1 | 1.91 °C | 11.8 °C | 0.35 °C | 0.47 °C | 2.07 °C | 8.4 °C | 1.11 °C | 2.77 °C | 9.13 °C | 0.49 °C | 14.3 °C | 1.24 °C | 0.97 °C | 7.32 °C | 0.57 °C | 6.67 °C | 6.52 °C | 7.01 °C | 3.4 °C | 2.91 °C
OC1CCC(Nc2ncc3nc(Nc4c(F)cc(F)cc4F)n([C@H]4CCOC4)c3n2)CC1 (stereo not given in full) [Tanzisertib(CC-930)] | 1.12 °C | 0.58 °C | 0.28 °C | 0.29 °C | 0.54 °C | 0.55 °C | -0.22 °C | 1.25 °C | 1.58 °C | 0.06 °C | 0.96 °C | 0.18 °C | 0.57 °C | 0.23 °C | 0.5 °C | 0.44 °C | 0.62 °C | 0.93 °C | 1.65 °C | 0.44 °C
COc1cc(Nc2ncc3c(n2)-c2ccc(Cl)cc2C(c2c(F)cccc2OC)=NC3)ccc1C(=O)O [Alisertib (MLN8237)] | 0.2 °C | 0.56 °C | 0.66 °C | 0.76 °C | 0.39 °C | 0.83 °C | 0.08 °C | 0.3 °C | 4.62 °C | 0.21 °C | 2.28 °C | 4.54 °C | 0.09 °C | 0.11 °C | -0.26 °C | -0.33 °C | 1.53 °C | 2.39 °C | 0.2 °C | 0.09 °C
C[C@@H]1COCCN1c1cc(C2([S@](C)(=N)=O)CC2)nc(-c2cc[nH]c3nccc2-3)n1 | 0.97 °C | 0.61 °C | 0.22 °C | -0.13 °C | 0.47 °C | 0.14 °C | 0.56 °C | 0.49 °C | 0.92 °C | 0.47 °C | 0.39 °C | 0.1 °C | 0.32 °C | -0.31 °C | 0.13 °C | 0.46 °C | 0.2 °C | 2.45 °C | 0.68 °C | 0.52 °C
CC[C@@](C)(Nc1ccnc(-c2c[nH]c3ncccc23)n1)C(=O)NCC(F)(F)F [Decernotinib (VX-509)] | 2.18 °C | 0.73 °C | 0.67 °C | 0.95 °C | 0.62 °C | 0.36 °C | 0.36 °C | 0.65 °C | 5.49 °C | 0.86 °C | 1.82 °C | 0.32 °C | 0.47 °C | 0.52 °C | 0.33 °C | 0.54 °C | 1.35 °C | 1.32 °C | 3.52 °C | 0.25 °C
CCC(=O)Nc1cccc(Oc2nc(Nc3ccc(N4CCN(C)CC4)cc3OC)ncc2Cl)c1 | 0.87 °C | 1.08 °C | 1.14 °C | 0.16 °C | 0.44 °C | 0.22 °C | 0.45 °C | 1.46 °C | 0.22 °C | 0.04 °C | 1.13 °C | -0.03 °C | 0.41 °C | 2.35 °C | 0.56 °C | 0.69 °C | 1.06 °C | 0.8 °C | 1.83 °C | 0.39 °C
CC(C)(C)NC(=O)c1cncn1C1CCN(c2ccc(-c3nnc(C(F)(F)F)o3)cn2)CC1 | -0.21 °C | 0.32 °C | -0.26 °C | -0.16 °C | 0.05 °C | 0.37 °C | -1.16 °C | 0.52 °C | 0.95 °C | -0.2 °C | 0.9 °C | 0.27 °C | 0.48 °C | -0.08 °C | 0.32 °C | 0.7 °C | 0.36 °C | -0.3 °C | 1.43 °C | 0.3 °C
Nc1nc(N)c(N=O)c(OCC2CCCCC2)n1 | 1.14 °C | 2.6 °C | 1.46 °C | 0.91 °C | 0.46 °C | 1.27 °C | 0.51 °C | 0.99 °C | 2.99 °C | 0.61 °C | 0.64 °C | 0.21 °C | 0.46 °C | 3.99 °C | 2.79 °C | 0.35 °C | 0.92 °C | 1.13 °C | 1.28 °C | 0.59 °C
COc1ncc(-c2ccc3nccc(-c4ccnnc4)c3c2)cc1NS(=O)(=O)c1ccc(F)cc1F | 2.01 °C | 0.36 °C | 1.17 °C | 0.66 °C | 1.24 °C | 0.34 °C | 1.43 °C | 0.74 °C | 0.78 °C | 1.75 °C | 1.38 °C | 0.45 °C | 0.9 °C | 0.76 °C | 0.69 °C | 1.26 °C | 1.09 °C | 2.35 °C | 1.39 °C | 0.74 °C
